Measured potencies and affinities stand elsewhere. The source made the active and inactive calls. No rule for the calls is given here.

The nature of the experiment: HEK293 cell viability loss – plate reader, cherry-pick, cytotoxicity control, dose response (AID 651899).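 Also: cells exposed to compound for 48 hours.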 To be noted: series mostly up to 26 µM.
Take `C#CCSc1nnc(-c2sc(-c3ccccc3)nc2C)n1C`: the result was inactive.

With `Nn1c(SCc2nc3ccccc3[nH]2)nnc1-c1cccnc1`, the molecule was classed as inactive.

For the molecule `COc1ccc(NC(=O)c2cnc(C)cn2)cc1-n1cnnn1`, the molecule was classed as inactive.

In the case of `CC(=O)c1ccc(C(=O)N2CCCC(Nc3ccc(C(C)C)cc3)C2)s1` (stereo unspecified), the call was inactive.

In the case of `O=C(CSc1nc2c(c(=O)n1-c1ccccc1)SCC2)N1CCN(c2ccccc2)CC1`, the outcome was inactive.

Take `O=C(Nc1ncc2c(n1)CC(c1ccccc1)CC2=O)c1ccco1` (stereo unspecified): the molecule was classed as inactive.

Take `COC(=O)C[C@H]1CC[C@@H]2[C@H](COC[C@@H](O)CN2C(=O)Nc2cccc(F)c2)O1`: the call was inactive.

For `O=C(Nc1ncc2c(n1)CC(c1cccc(Cl)c1)CC2=O)c1ccco1` (stereo unspecified), the result was inactive.

With `CC(=O)c1c(C)[nH]c(C(=O)Nc2cccnc2)c1C`, the outcome was inactive.

With `O=C(CSc1nnc(-c2ccncc2)n1-c1ccc(Cl)cc1)NCc1cccs1`, the result was inactive.

Consider `COC(=O)c1sc(N)c(C(=O)OC)c1CSc1nnc(-c2ccccc2Cl)n1C`, for which the molecule was called inactive.

Regarding `CCC(=O)N1CC[C@@H]2[C@H]1c1cc(-c3cccc(F)c3)ccc1N(C)[C@@H]2CO`, the molecule was classed as inactive.

In the case of `O=C(C[C@@H]1C[C@@H]2c3cc(NC(=O)c4cccnc4)ccc3O[C@@H]2[C@@H](CO)O1)NCc1cccnc1`, the molecule was classed as inactive.

As for `CO[C@H]1CN(C)C(=O)c2ccc(NC(C)=O)cc2OC[C@@H](C)N(C(=O)c2ccc(F)cc2)C[C@H]1C`, the outcome was inactive.

`Cc1ccc(-n2ncc3c2CC(C)(C)CC3NC(=O)CCc2cccnc2)cc1` (stereo unspecified): the outcome was inactive.

`CCCOc1ccc2c3c(c(=O)oc2c1OCCC)CCC3`: the molecule was called inactive.

With `C[C@H](CO)N1C[C@H](C)[C@@H](CN(C)Cc2ccc3c(c2)OCO3)Oc2ccc(NC(=O)Cn3cnnn3)cc2CC1=O`, the result was inactive.

For the molecule `COCCNC(=O)C[C@@H]1CC[C@@H]2[C@H](COc3ccc(NC(=O)Nc4cccc(F)c4)cc3C(=O)N2C)O1`, the result was inactive.

For `O=C(c1ccncc1)N1CC[C@H]2[C@H](CO)Nc3ccc(Br)cc3[C@H]21`, the molecule was classed as inactive.

Turning to `O=C(c1cccc(F)c1)N1CC[C@@H]2[C@H](CO)Nc3ccc(-c4cccc(F)c4)cc3[C@@H]21`, the molecule was classed as inactive.

Take `COc1ccc(F)cc1C(=O)C1CCCN(C(=O)c2ccc(C(C)=O)s2)C1` (stereo unspecified): the molecule was classed as inactive.

On to `Cc1cccc(-c2ccc3c(c2)C2CC3CCN2)c1` (stereo unspecified), for which the outcome was inactive.

Turning to `COc1ccc(NC(=O)c2ccc(S(=O)(=O)N(C)C)cc2)cc1OC`, the call was inactive.

For the molecule `Cc1nc2nc(SCC(=O)NCc3ccco3)nn2c(C)c1Cc1ccccc1`, the molecule was called inactive.

Turning to `COc1cccc(NC(=O)N2C[C@H](O)COC[C@@H]3O[C@@H](CC(=O)N(C)C)CC[C@H]32)c1`, the call was inactive.

As to `O=C(CSc1nc2c(c(=O)n1-c1ccc(Cl)cc1)SCC2)N1CCOCC1`, the molecule was called inactive.

On to `COC(=O)c1c(C(=O)OC)c(-c2ccccc2)n2c1CS(=O)C2` (stereo unspecified), for which the outcome was inactive.

Turning to `O=C(N[C@H]1CC[C@@H](CCn2cc(-c3cccnc3)nn2)O[C@H]1CO)c1ccccc1F`, the molecule was classed as inactive.

`O=C(Nc1cccnc1)c1ccc(Cl)c(Cl)c1`: the molecule was classed as inactive.

On to `COc1ccc(-c2ccc3c(c2)C2CC3CCN2)cc1` (stereo unspecified), for which the molecule was classed as inactive.

For the molecule `CC(=O)O[C@]1(C(C)=O)CC[C@H]2[C@@H]3C=C(C)C4=CC(=O)CC[C@]4(C)[C@H]3CC[C@@]21C`, the molecule was classed as inactive.

On to `Cc1ccc(/C=C(\CCC(=O)O)c2nc3ccccc3s2)cc1[N+](=O)[O-]`, for which the result was inactive.

Turning to `O=C(Nc1ccccc1)N1CCN(Cc2ccc3c(c2)OCO3)CC1`, the result was inactive.

`Cc1cc(C(=O)CSc2nncs2)c(C)n1-c1ccc2c(c1)OCO2`: the call was inactive.

On to `O=C(COc1ccc2ccc(=O)oc2c1)Nc1cccnc1`, for which the result was inactive.

Turning to `Cc1ccccc1-n1c(SCC(=O)N(C)C2CCS(=O)(=O)C2)nc2ccccc2c1=O` (stereo unspecified), the outcome was inactive.

Source of the values: PubChem BioAssay AID651899 (Broad Institute, 2012).
